Screen size: about 150,000 compounds; about 180 (0.12%) were called active. Another 6% or so got no clear call; they are omitted. For the sample, actives were picked, then their nearest neighbours and some compounds at random. Unmarked numbers belong to inactive results. Calls come from the whole dose curve; as a rule, active = well fitted cell-killing curve with a large enough effect; inconclusive = small, poorly fitted or top-dose-only effect, or effect the other way; inactive = flat fitted curve, though single readings scatter.
Assay: GF-AFC viability counterscreen for inhibitors of alpha-synuclein gene (SNCA) expression; note: nearly all actives have a fitted effect of over 30% in size
Conditions: HEK-293-SNCA-luc viability, GF-AFC fluorescence, 24 h; series mostly up to 57.1 µM; activity change, negative = cytotoxicity: at the top concentration
From the text: Assay Submitter (PI): Daniel R. Scoles Ph.D.
Department of Neurology, University of Utah, Salt Lake City, Utah
Accumulation of alpha-synuclein is a main underlying pathological feature of Parkinson's disease (PD) and alpha-synucleinopathies, for which lowering expression of the alpha-synuclein gene (SNCA) is a potential therapeutic avenue. Using a cell-based luciferase reporter of SNCA expression we performed a quantitative high throughput screen (qHTS) of 155,885 compounds in dose response. The screening assay was generated using genome editing to insert the luciferase gene downstream and in frame of the SNCA gene in HEK-293 cells (1). A viability counterscreen using GF-AFC was used to eliminate cytotoxic and false positive compounds. After in silico analysis (clustering, removal of frequent hitter nuisance chemotypes), inhibitor compounds from the primary screen were selected for follow up and re-tested at 11-doses in the SNCA-luc cells (luciferase and GF-AFC confirmation), and in CMV-luc expressing cell line to flag general transcriptional repressors.
Described herein are the results of the GF-AFC viability counterscreen for SNCA inhibitors; inactivity (no decrease in fluorescence signal, not cytotoxic) is the desired output for this assay.
1. Dansithong, W., Paul, S., Scoles, D. R., Pulst, S. M., and Huynh, D. P. (2015) Generation of SNCA Cell Models Using Zinc Finger Nuclease (ZFN) Technology for Efficient High-Throughput Drug Screening. PLoS ONE 10, e0136930.
SEQUENCE No. (e.g., 1, 2, 3, etc.); […] (e.g., Cells, Incubation, Reagent, etc.); VALUE; DESCRIPTION
1; Cells; 4 uL; Dispense 1500 HEK-293-SNCA-luc cells/well into Greiner 1536-well white / solid bottom tissue culture treated plate. The plate was covered with metal lids with gas-exchange holes.
2; Incubate; 24 hours; Incubate at 37C, 5% CO2, 95% RH.
3; Compounds; 23 nL; Compounds and controls were transferred via a Kalypsys Pin Tool (Wako USA) equipped with a 1536-slotted pin array. The plate was covered with metal lids with gas-exchange holes.
4; Incubate; 24 hours; Incubate at 37C, 5% CO2, 95% RH.
5; Dispense; 1 uL; Dispense Gly-Phe-7-amino-4-trifluoromethylcoumarin (GF-AFC, prepared at 125 uM in PBS) was added. The plate was covered with metal lids with gas-exchange holes.
6; Incubate; 30 min; Incubate at 37C, 5% CO2.
7; Detector; Fluorescence; Measure fluorescence with ViewLux microplate reader (PerkinElmer) equipped with 405/10 excitation and 540/25 emission filters.
8; Dispense; 3 uL; Dispense ONE-Glo ([…]) lucifase detection reagent was added to each well. Plates were covered with metal lids with gas-exchange holes.
9; Incubate; 15 min; Incubate at room temperature.
10; Detector; Luminescence; Measure luminescence with ViewLux microplate reader (PerkinElmer) equipped with clear filters.
NOTES (numbers refer to sequence above)
1; HEK-293-SNCA-luc were cultured and suspended in phenol-red free DMEM (4.5 g/L glucose, 25 mM HEPES, cat #21063 (Thermo)).
3; Compounds were added to the assay plate in an 11-point intra plate dose response, 1:3 titration in DMSO with a final concentration range of […]. Vehicle-only plates, with DMSO being pin-transferred to every well, were inserted at the beginning of screening runs to confirm expected assay performance. Activity was normalized to wells containing medium only (-100% activity, full inhibition) and SNCA-luc cells treated with DMSO vehicle control (0% activity), contained on the same plate as test samples.
10; Signals were analyzed, and dose-response curves were fit using the Hill equation. Compounds in curve classes -1.1, -1.2, -2.1, -2.2 in the SNCA-luc assay were considered active. Compounds were eliminated from further consideration if also active (curve class -1.1, -1.2, -1.3, -1.4, -2.1, -2.2, -2.3, -2.4) in the GF-AFC cytotoxicity assay.
Potency is the fitted concentration of half-maximal effect.

SMILES	activity change, negative = cytotoxicity	Potency
COCCN1C(=O)c2cccn2CC1CNC(=O)CCc1nc(-c2ccccc2)no1 (configuration not stated)	7.27% (inactive)	–
O=C1CCC2(CCN(Cc3ccc4[nH]ccc4c3)CC2)CN1CCc1ccccc1	-9.99% (inactive)	–
Cc1cccnc1CN1CCN(C(=O)Cn2nnnc2CN2CCCC2)CC1	-3.36% (inactive)	–
O=C(NCc1ccc(F)cc1)C1CCCN(c2ccnc3ccnn23)C1 (configuration not stated)	-16.2% [at 87.6 µM] (inactive)	–
CCSc1ncc(Cl)c(C(=O)Nc2cc(C)ccc2C)n1	-4.44% (inactive)	–
COc1ccc(-c2cc(-c3cnc4[nH]ccc4c3)cn3cncc23)cn1	-7.15% [at 87.6 µM]	–
COCCN1C(=O)CS(=O)(=O)C12CCN(C(=O)c1ccc(C)s1)CC2	20% (inactive)	–
Cc1ccc(F)cc1S(=O)(=O)N1CCC(OC2CCN(Cc3ccccc3)CC2)CC1	0.655% (inactive)	–
COc1ccccc1CN1C(=O)COC[C@@H]1[C@H](O)c1ccc(NC(=O)c2ccc(C#N)cc2)cc1	-0.083% (inactive)	–
CCc1ccc(NC(=O)Cn2ccn3nc4c(c3c2=O)CCCC4)cc1	2.41% (inactive)	–
O=C(c1ccc(F)cc1)N1CCC(C(=O)N2CCC(c3ccccc3)CC2)CC1	0.64% (inactive)	–
CC(C)NC(=O)N1CC(Oc2ccc(-c3noc(-c4cccnc4)n3)cc2)C1	-29.9% (inactive)	–
CCCS(=O)(=O)c1ncc(Cl)c(C(=O)Nc2scc(-c3ccccc3)c2C(=O)OCC)n1	-14.4% (inactive)	–
CN(C)C[C@@H]1CN(Cc2cccnc2)C[C@H]1NC(=O)Cc1cccc(F)c1	17.1% (inactive)	–
CCOC(=O)C1CCCN(C(=O)c2c(C)oc3c2CN(Cc2ccc(C)cc2)CC3)C1 (configuration not stated)	1.84% (inactive)	–
Cc1cc(NC(=O)c2ccc3c(c2)N(C)C2CCCCCN2C3=O)ccc1F (configuration not stated)	-3.22% [at 12.5 µM] (inactive)	–
C[C@@H](c1ccccc1)N(C)C(=O)c1cc(COc2cccc(F)c2)[nH]n1	-5.67% (inactive)	–
CCOC(=O)C1CCN(C(=O)C2CCc3nnc(CN[S+](C)(=O)[O-])n32)CC1 (configuration not stated)	-2.85% (inactive)	–
COc1ccc(N2CCN(c3nc(C(=O)NC4CCCCCC4)cs3)CC2)cc1	-19.7% (inactive)	–
CC(C)c1nc(-c2ccc(OC3CCN(C(=O)CCc4nc5ccccc5[nH]4)C3)cc2)no1 (configuration not stated)	-18.1% (inactive)	–
COC(=O)N1CCC(C(=O)N2CCC3(CC2)CC(=O)Nc2ccccc2O3)CC1	-2.76% (inactive)	–
Cc1ccc(C(=O)N2C[C@@H](CO)[C@H](c3ccncc3)C2)c(C)c1	-0.327% (inactive)	–
CSCC(=O)N1CCC2(CC1)CC(c1ccccc1)CN(C)C2 (configuration not stated)	0.187% (inactive)	–
COCCN1CCOC2(CCN(Cc3ccc(C(C)C)cc3)CC2)C1=O	-4.8% [at 87.6 µM] (inactive)	–

SMILES	activity change, negative = cytotoxicity	Potency
Cc1ccnc(NC(=O)C2CC(=O)N(c3n[nH]c4cc(Br)ccc34)C2)c1 (configuration not stated)	1.61% (inactive)	–
CCN(CC)CCCCNc1ncc2cc(-c3c(Cl)cccc3Cl)c(NC(=O)NC(C)(C)C)nc2n1	–	15 µM (active)
CCc1ccccc1NC(=O)N1CCCC(Cn2c(C)nc3cccnc32)C1 (configuration not stated)	0.623% (inactive)	–
COc1ccc(CN2CC(Oc3ccc(F)c(F)c3)C2)cc1	6.04% (inactive)	–
O=C(C[C@@H]1CCNC[C@@H]1Cc1cc(CC2CCCCC2)on1)NC1CCCCC1	8.24% [at 87.6 µM] (inactive)	–
COc1ccc(OC)c2nc(-c3cccc(C)c3)c(CN3CCCC(O)C3)cc12 (configuration not stated)	-18% (inactive)	–
c1cnc2nc(C3CCN(C4CCCCC4)C3)[nH]c2c1 (configuration not stated)	-13.3% [at 87.6 µM]	–
CCCCS(=O)(=O)c1oc(-c2cccs2)nc1S(=O)(=O)c1ccccc1	–	12.6 µM (active)
O=C(CCc1ccccc1)Nc1ccc([C@@H](O)[C@H]2COCC(=O)N2Cc2ccccc2F)cc1	1.47% (inactive)	–
CC(C)Cc1ccc(CN2CCC3(CC2)Cc2ccccc2CNC3=O)cc1	-13.9% (inactive)	–
COc1ccc(NC(=O)C2(C)CN(C)Cc3ccc(Nc4cccc(OC)c4)nc32)cc1 (configuration not stated)	-18.7% [at 87.6 µM] (inactive)	–
COc1ccc(NC(=O)c2nc3sccn3c2-c2cccnc2)cc1	-12.6% [at 87.6 µM] (inactive)	–
O=C(C1CCCC1)N1CCc2nc(C3CC3)nc(-c3ccc(O)cc3)c2C1	-12.3% (inactive)	–
COc1ccc(CC(=O)N2CC[C@@H](CC(=O)O)[C@@H](CCN3CCNCC3)C2)cc1	6.71% [at 87.6 µM] (inactive)	–
O=C1NCCCCCN(S(=O)(=O)c2ccc3c(c2)CCC3)[C@H]2CCCC[C@@H]12	-24% (inactive)	–
CC1=C[C@@H](CNC2CC2)[C@H](C(C)C)C[C@H]1Cc1nnc(-c2ccc(C)cc2)o1	–	35.5 µM (active)
O=C(Nc1cc(-c2cccnc2)nn1-c1ccccc1)c1ccccc1F	-11.9% (inactive)	–
O=C1[C@@H]2C[C@@H](CN2Cc2ccc3ccccc3n2)Oc2ccccc2N1Cc1ccccc1	-2.59% (inactive)	–
O=C(NCC1CC1)c1coc(COc2ccc3c(c2)C(c2cccc(F)c2)N(C(=O)C2CC2)CC3)n1 (configuration not stated)	-14.2% (inactive)	–
CCOC(=O)C1CCCN(C(=O)C2CCc3nnc(CN[S+](C)(=O)[O-])n32)C1 (configuration not stated)	0.593% (inactive)	–
Cc1ccc(C(=O)N2CCCC(c3nc(C4CCOCC4)no3)C2)cn1 (configuration not stated)	5.29% (inactive)	–
O=C1CCC2(C(=O)NCc3cccc(F)c3)CCC=C2N1C1CCCC1 (configuration not stated)	-14.6% (inactive)	–
COc1ccccc1-c1cccc(CN2CCCC(C(=O)NCC3CC3)C2)c1 (configuration not stated)	-20.7% (inactive)	–
